Data on 17 compounds can be found in PubChem BioAssay (NCI).

This is part of a sample that, as a whole, favours compounds with a hit. Of some 83,000 tested, about 20% had one in any assay.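 Note: values are percent growth. 100 is the growth of untreated cells, values between 100 and 0 indicate rising inhibition; between -100 and 0 indicates cell death.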 Activity calls are given as the source filed them. Rule for the calls: active = growth percent below 10; inactive = the rest.

The subject of this test is A498 renal. Briefly: NCI-60 one-dose screen, 48 h (100 = growth as untreated, 0 = no growth, -100 = all killed). As to conditions: 10 µM unless noted.
With `Nc1cc2nc3ccccc3sc-2cc1=O`, the growth was 106% (inactive).

As for `Cc1noc(C)c1-c1cc(O)cc(C(O)c2ccccc2)c1` (configuration not stated), the growth was -3.34% (active).

For the compound `CCCCCC(=O)N(CCCC)CCCC`, the growth was 127% (inactive).

With `COc1ccc(/C=N\NC(=O)c2ccncc2)cc1O`, the growth was 108% (inactive).

Regarding `O=C(Cn1cc(CN2C(=O)c3ccccc3S2(=O)=O)nn1)Nc1ccc([N+](=O)[O-])cc1Cl`, the growth is 103% (inactive).

Turning to `Oc1ccc(Nc2nccc(-c3ccc4ccccc4c3)n2)cc1`, the growth was 21.8% (inactive).

For `O=C1C=CC(=O)c2c1nc1n2CCCC1`, the growth was 96.3% (inactive).

In the case of `Cc1cc(Nc2nc(N3CCOCC3)nc3ccccc23)n[nH]1`, the growth is -13.4% (active).

Consider `Cc1ccc(C2CC3c4ccccc4C2C2CCCCN32)cc1` (configuration not stated), for which the growth is 139% (inactive).

For the compound `Cc1csc2ccc(Cl)cc12`, the growth is 119% (inactive).

As for `O=S(=O)(Nc1ccc(F)c(Cl)c1)c1ccc(-c2cnc(C3CC3)o2)cc1`, the growth was -14.5% (active).

Take `CC#Cc1nc2ccccc2c(=O)[nH]1`: the growth was -44.8% (active).

With `C[C@H](CCC(=O)O)[C@H]1CC[C@H]2[C@@H]3CC[C@@H]4/C(=C\c5ccco5)C(=O)/C(=C\c5ccco5)C[C@]4(C)[C@H]3CC[C@]12C`, the growth is 115% (inactive).

In the case of `Cc1cc(Nc2nc(-c3cccnc3)nc3ccccc23)n[nH]1`, the growth was -19.7% (active).

In the case of `COc1cc(OC)c(/C=C/c2cc[n+](C)c3ccccc23)c(OC)c1`, the growth was 9.92% (active).

As to `CCCCCCCCCCCCCCCC[N+]1(CC)CCCC1`, the growth was -9.64% (active).

Turning to `CC(=O)OCC(=O)C1CCC=CC1OC(C)=O` (configuration not stated), the growth is 110% (inactive).
